The supplement of paper PMC10849652
About 8,800 targets were measured; listed, in parts, are those with a hit and a random draw of the rest. About 0.5% of all pairs of compound and target were hits.

Legend:
Assay in all cases: log2 fold change, soluble protein after heating vs DMSO (PISA); higher = thermal stabilisation; K562 lysate, 10 uM; active = over 0.2 and 3.5 SD of the protein, either way, in both replicates (recomputed)
[1] = compound: C1=CC=C(C=C1)[C@H](COC2=CC3=C(C=C2)NC(=O)N3)NC(=O)C4=CC=CN(C4=O)CC5=CC(=C(C=C5)F)F
Outline: (§1)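 K562 pellets were dounce-homogenised in PBS pH 7.4 containing 1 mM MgCl2, and the crude extract, at 1 mg/mL protein, was exposed to 10 μM compound for 30 min. Aliquots were heated for 3 min across 48°C-58°C, pooled, brought to 0.5% NP-40 at 4°C and spun at 21,000xg for 90 min, with the supernatant taken as soluble protein. TMTpro 16plex LC-MS/MS with equalised channel sums quantified that protein. Values are log-two fold changes in thermal stability relative to solvent controls, taken from duplicates.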

[2] = compound: CC1=C(SC2=C1C(=N[C@H](C3=NN=C(N32)C)CC(=O)N)C4=CC=C(C=C4)Cl)C
Outline: as §1

[3] = compound: CC1=C2C(=CC=C1)N=C(N(C2=O)C3=CC=CC=C3C)CN4C=NC5=C(N=CN=C54)N
Outline: as §1

[4] = compound: Cc1sc2c(c1C)C(c1ccc(Cl)cc1)=N[C@@H](CC(=O)OC(C)(C)C)c1nnc(C)n1-2
Outline: as §1

[5] = compound: c1ccc([C@@H]2C[C@H]2NC2CCNCC2)cc1
Outline: as §1

Measured: log2 fold change

TMEM164 (UniProt Q5U3C3)
UniProt Q5U3C3, sequence (Q5U3C3 whole entry, looked up): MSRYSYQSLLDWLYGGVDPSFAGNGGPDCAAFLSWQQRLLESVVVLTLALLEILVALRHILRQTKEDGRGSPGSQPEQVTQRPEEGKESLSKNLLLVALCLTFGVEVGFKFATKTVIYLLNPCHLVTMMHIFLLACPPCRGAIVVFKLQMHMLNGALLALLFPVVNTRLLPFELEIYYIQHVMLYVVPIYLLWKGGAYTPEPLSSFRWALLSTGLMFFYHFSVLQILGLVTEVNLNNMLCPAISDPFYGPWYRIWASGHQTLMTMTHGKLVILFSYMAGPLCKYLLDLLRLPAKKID
inactive: [1] -0.13 | [2] -0.155 | [3] 0.111 | [4] -0.217 | [5] -0.543

TMEM14C (UniProt Q9P0S9)
UniProt Q9P0S9, sequence (Q9P0S9 whole entry, looked up): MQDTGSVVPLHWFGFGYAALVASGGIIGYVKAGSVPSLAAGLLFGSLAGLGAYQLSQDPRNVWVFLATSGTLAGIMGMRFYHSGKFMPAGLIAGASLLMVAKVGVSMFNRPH
inactive: [1] -0.131 | [2] -0.031 | [3] 0.14 | [4] -0.015

UBXN6 (UniProt Q9BZV1)
UniProt Q9BZV1, sequence (Q9BZV1 whole entry, looked up): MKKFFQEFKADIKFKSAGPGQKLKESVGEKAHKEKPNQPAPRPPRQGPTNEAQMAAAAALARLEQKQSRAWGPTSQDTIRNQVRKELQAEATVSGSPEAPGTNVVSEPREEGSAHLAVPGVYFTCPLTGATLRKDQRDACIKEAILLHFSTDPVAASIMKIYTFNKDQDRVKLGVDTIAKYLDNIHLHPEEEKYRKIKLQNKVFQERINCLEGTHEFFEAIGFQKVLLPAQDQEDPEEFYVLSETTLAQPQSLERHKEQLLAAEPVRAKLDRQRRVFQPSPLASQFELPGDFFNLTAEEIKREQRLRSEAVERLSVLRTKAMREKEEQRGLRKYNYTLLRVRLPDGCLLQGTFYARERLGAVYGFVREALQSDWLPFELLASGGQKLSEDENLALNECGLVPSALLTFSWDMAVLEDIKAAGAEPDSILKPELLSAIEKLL
inactive: [1] -0.03 | [2] 0.027 | [3] 0.03 | [4] 0.022 | [5] 0.031

UFSP2 (UniProt Q9NUQ7)
UniProt Q9NUQ7, sequence (Q9NUQ7 whole entry, looked up): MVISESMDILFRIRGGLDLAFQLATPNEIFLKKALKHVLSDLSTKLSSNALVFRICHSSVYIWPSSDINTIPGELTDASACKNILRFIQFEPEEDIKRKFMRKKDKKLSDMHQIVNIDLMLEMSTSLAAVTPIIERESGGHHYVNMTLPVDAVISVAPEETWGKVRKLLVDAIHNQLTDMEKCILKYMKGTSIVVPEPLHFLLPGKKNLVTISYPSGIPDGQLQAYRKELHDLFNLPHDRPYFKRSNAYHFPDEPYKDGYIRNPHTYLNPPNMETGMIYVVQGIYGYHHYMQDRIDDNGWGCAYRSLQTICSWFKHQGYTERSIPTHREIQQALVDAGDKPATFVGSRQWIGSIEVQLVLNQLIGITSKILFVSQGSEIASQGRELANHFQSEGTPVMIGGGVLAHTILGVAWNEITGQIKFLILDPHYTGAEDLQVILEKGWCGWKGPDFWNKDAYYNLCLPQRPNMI
inactive: [1] 0.059 | [2] 0 | [3] 0.057 | [4] -0.04 | [5] 0.022

TPX2 (UniProt Q9ULW0)
UniProt Q9ULW0, sequence (Q9ULW0 whole entry, looked up): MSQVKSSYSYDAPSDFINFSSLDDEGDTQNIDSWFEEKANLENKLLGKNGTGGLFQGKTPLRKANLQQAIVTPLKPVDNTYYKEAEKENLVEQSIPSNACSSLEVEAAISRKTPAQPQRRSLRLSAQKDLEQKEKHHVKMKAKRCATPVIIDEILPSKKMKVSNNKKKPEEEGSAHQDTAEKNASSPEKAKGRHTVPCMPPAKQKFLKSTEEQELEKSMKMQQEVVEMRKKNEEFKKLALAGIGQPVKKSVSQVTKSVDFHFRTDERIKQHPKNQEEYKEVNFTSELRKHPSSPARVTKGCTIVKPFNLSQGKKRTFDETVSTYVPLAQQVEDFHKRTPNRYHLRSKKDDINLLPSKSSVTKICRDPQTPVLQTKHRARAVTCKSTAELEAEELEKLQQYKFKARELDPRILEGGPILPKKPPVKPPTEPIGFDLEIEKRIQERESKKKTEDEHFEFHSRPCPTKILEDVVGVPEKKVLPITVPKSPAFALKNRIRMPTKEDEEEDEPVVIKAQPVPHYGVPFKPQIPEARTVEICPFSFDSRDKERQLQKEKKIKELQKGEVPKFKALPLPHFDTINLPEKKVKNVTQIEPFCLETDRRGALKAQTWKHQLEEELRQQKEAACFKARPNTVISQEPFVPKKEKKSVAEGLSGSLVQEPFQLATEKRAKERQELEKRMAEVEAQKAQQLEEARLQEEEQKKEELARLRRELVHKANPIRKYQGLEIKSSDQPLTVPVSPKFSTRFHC
inactive: [1] 0.04 | [2] -0.006 | [3] 0.008 | [4] -0.003 | [5] 0

TUBB2A (UniProt Q13885)
UniProt Q13885, sequence (Q13885 whole entry, looked up): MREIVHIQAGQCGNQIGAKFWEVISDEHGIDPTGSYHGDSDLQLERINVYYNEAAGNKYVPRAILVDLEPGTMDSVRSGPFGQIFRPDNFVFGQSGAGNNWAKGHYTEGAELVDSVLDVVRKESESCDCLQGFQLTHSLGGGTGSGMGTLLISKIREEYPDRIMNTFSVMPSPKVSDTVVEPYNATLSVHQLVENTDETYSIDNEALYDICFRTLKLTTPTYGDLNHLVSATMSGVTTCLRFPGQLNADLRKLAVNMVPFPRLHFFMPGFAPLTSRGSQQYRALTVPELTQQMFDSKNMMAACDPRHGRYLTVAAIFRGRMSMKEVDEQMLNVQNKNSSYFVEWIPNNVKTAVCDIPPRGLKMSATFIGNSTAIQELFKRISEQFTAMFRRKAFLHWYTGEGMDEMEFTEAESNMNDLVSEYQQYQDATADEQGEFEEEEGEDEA
inactive: [1] 0.017 | [2] 0.01 | [3] 0 | [4] 0.003 | [5] -0.015

TBCE (UniProt Q15813)
UniProt Q15813, sequence (Q15813 whole entry, looked up): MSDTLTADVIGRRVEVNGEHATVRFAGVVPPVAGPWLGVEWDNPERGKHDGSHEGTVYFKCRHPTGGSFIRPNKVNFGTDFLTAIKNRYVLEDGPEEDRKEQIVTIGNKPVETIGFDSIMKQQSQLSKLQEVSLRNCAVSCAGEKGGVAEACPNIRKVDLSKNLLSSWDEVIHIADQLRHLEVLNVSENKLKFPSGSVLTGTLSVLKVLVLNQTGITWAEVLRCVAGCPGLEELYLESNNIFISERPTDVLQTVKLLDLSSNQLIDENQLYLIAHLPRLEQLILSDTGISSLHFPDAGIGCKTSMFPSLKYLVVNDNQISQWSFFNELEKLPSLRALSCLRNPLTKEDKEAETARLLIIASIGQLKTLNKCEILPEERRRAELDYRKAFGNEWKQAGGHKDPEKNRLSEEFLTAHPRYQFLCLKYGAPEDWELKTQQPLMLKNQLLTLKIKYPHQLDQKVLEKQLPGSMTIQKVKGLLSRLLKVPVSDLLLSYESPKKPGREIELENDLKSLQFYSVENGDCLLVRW
inactive: [1] 0.008 | [2] -0.027 | [3] 0.014 | [4] 0.008 | [5] 0.015

TJP1 (UniProt G3V1L9)
inactive: [1] -0.025 | [2] -0.014 | [3] 0.127 | [4] 0.009 | [5] -0.007

TRIM33 (UniProt H0Y612)
inactive: [1] -0.042 | [2] 0.008 | [3] 0.05 | [4] 0.021 | [5] 0.098
